DT40 TDP1 no CPT – qHTS for Inhibitors of human tyrosyl-DNA phosphodiesterase 1 (TDP1): qHTS in cells in absence of CPT | DT40 Tdp1-/- hTDP1 cells, no CPT, ATP luminescence, 48 h | Potency, µM (top dose mostly 46.2 µM), without a hit: top-dose activity change, negative = growth inhibition, most hits filed as inhibitors | 420,000 compounds, 15% hits | AID 686978, 2013; also: nearly all actives have a fitted effect of over 55% in size
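Growth kinetics read by CellTiter-Glo luminescence after ≥48 hr at 37 °C. Cells: DT40 Tdp1-/- stably carrying human TDP1, 400 per well, compound exposure in the absence of CPT (DMSO vehicle).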
Gal4-VP16 FLuc – inhibits Gal4-VP16 luciferase reporter, ROR gamma counter-screen. 310,000 compounds, 3.5% hits. Potency, µM (highest dose often 53.6 µM), inactives show at the highest dose activity, negative = inhibition, actives largely listed as inhibitors. Drosophila S2 Gal4-VP16 UAS-luciferase, luminescence, 20 h;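 also: Gal4-VP16 expression switched on by copper sulfate through the metallothionein promoter; nearly all actives have a fitted effect of over 50% in size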
TDP1 block – blocks human tyrosyl-DNA phosphodiesterase 1 | Potency, µM (doses to about 130 µM), for the others: at the top dose activity change, negative = inhibition, most hits filed as inhibitors | AID 485290 | recombinant TDP1, AlphaScreen DNA substrate cleavage | Q9NUW8 | 350,000 compounds, 0.28% hits; also: nearly all actives have a fitted effect of over 40% in size
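Signal: AlphaScreen proximity between streptavidin donor and anti-FITC acceptor beads on intact substrate. Reaction: Tdp1 1 nM, substrate 15 nM final, 5 min RT after 15 min compound preincubation.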
RORg inh – blocks mouse ROR gamma transcriptional activity; Drosophila S2 Gal4-RORgamma UAS-luciferase reporter, 20 h; P51450; Potency, µM (titrated, usually from 53.6 µM), without a hit: at the highest dose activity change, negative = inhibition, actives largely listed as inhibitors; 310,000 compounds, 5.4% hits; also: nearly all actives have a fitted effect of over 60% in size
Target sequence (P51450 whole entry, looked up, the tested form may be a part): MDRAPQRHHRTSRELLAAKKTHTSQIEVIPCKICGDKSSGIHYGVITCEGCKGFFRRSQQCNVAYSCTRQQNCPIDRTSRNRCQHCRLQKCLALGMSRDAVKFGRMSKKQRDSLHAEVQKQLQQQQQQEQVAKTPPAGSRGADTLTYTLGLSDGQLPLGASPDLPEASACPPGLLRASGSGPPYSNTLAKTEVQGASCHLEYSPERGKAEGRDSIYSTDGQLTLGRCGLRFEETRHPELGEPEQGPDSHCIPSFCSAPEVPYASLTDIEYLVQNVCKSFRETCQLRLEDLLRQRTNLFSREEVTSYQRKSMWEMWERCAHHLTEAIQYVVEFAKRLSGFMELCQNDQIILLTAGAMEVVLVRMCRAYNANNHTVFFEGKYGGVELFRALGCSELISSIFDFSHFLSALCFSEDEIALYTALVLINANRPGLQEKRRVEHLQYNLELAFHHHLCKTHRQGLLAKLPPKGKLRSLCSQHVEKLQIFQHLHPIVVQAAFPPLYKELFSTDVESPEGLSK
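Drosophila S2 cells stably expressing Gal4-DBD/mouse RORγ fusion under metallothionein promoter plus UAS-luciferase; compound 1 h, then 700 uM CuSO4 induction for 20 h at ambient temperature; inhibition read as reduced luminescence.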
TDP1 cell CPT – DT40-hTDP1 cell growth loss with CPT | 420,000 compounds, 12% hits | chicken DT40 Tdp1-/-;hTDP1 cells + 20 nM CPT, ATP luminescence, 48 h | Potency, µM (top dose mostly 46.2 µM), for inactives: top-dose activity change, negative = growth inhibition, most hits filed as inhibitors; also: nearly all actives have a fitted effect of over 55% in size
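Chicken DT40 Tdp1-/- cells stably complemented with human TDP1 were seeded at 400 cells/well in medium containing 20 nM camptothecin, exposed to pin-transferred compounds, and grown at 37 °C for at least 48 hr. Viability was read as ATP luminescence.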
* hit, by the source's call; ? = inconclusive; . = no result shown; [ ] = dose if it differs, or a comment. The list is not random: actives were taken first. Their share in the collection is about 19%. Calls follow the shape of the dose curve; as a rule, active = well fitted curve in the direction sought with a large enough effect; inconclusive = small, poorly fitted or top-dose-only effect, or another doubt; inactive = no such curve, though single readings can be large; an effect the other way counts as inactive or inconclusive. % is scaled to controls: 0 for no effect and ±100 for the full control effect; potency is read from the fitted curve at half-maximal effect.

SMILES | DT40 TDP1 no CPT | Gal4-VP16 FLuc | TDP1 block | RORg inh | TDP1 cell CPT
COC(=O)c1ccc(-n2c(C)cc(/C=N/Nc3nc(C)cc(=O)[nH]3)c2C)cc1 | 16µM* | -16% | . | ? | 15µM*
O=C(N/N=C/c1c[nH]c2ccccc12)c1cccs1 | -26% | ? | 4% | ? | -21%
COc1ccc(NC(=S)N2CCC(C(=O)c3ccc(C)cc3)CC2)cc1 | 8.2µM* | -15% | . | 5% | ?
COc1ccc(CCNC(=O)CCOc2cc(C)ccc2C)cc1OC | -18% | 4% | 2% | 2% | -18%
S=c1[nH]nc(C2CCCCC2)n1/N=C/c1ccco1 | -5% | ? | 1% | ? | -3%
CCN(CC(=O)NC1CCS(=O)(=O)C1)C(=O)c1ccc(S(=O)(=O)N(CC)CC)cc1 (configuration not stated) | -21% | . | 0% | . | 10%
CCSC(=S)c1c(C)[nH]n(-c2ccccc2)c1=O | 13µM* | 1.1µM* | 0% | 0.35µM* | 15µM*
Cc1ccc(S(=O)(=O)N(C)Cc2ccccc2)cc1C(=O)N1CCCCC1 | ? | -17% | 0% | -4% | 15µM*
O=C(Nc1ccc(Cl)cc1)c1ccc2sc([C@@H]3O[C@H](CO)[C@H](O)[C@H](O)[C@H]3O)nc2c1 | 18% | . | . | . | 14%
O=C(Nc1ccc2c(c1)OCO2)c1csc([C@@H]2C[C@H](O)[C@@H](CO)O2)n1 | -18% | . | . | . | -22%
Cc1c(Cl)c(=O)oc2cc(OCC(=O)N3CCCC(C)C3)ccc12 (configuration not stated) | ? | . | 0% | . | ?
COc1ccc(Cc2c(-c3cccc(Cl)c3)nc3c(C)cc(Br)cn23)c(C)c1 | 2.6µM* | . | . | . | 2.6µM*
O=C1C(Cc2ccccc2)Nc2ncnc(N3CCN(c4ccccc4)CC3)c2N1Cc1ccc(Br)cc1 (configuration not stated) | ? | . | 3% | . | ?
CCc1noc(C)c1C(=O)N1CCN(c2cccc(C)c2C)CC1 | 15µM* | . | 0% | . | ?
CCNc1c(NS(=O)(=O)c2ccc(OC)c(Cl)c2)c(=O)oc2ccccc12 | ? | 1% | 2% | 11% | ?
CC1=C(C)C(=O)C(C(CCCCCC(=O)O)c2ccccc2)=C(C)C1=O (configuration not stated) | ? | -1% | . | -3% | 17µM*
CSc1ccc(OC2(C)CCN(Cc3ccc(C(C)C)cc3)C2)cc1 (configuration not stated) | 18µM* | . | . | . | ?
COc1ccc(-c2nn(-c3ccccc3)cc2N)cc1 | -20% | -3% | 7% | 6% | -3%
O=c1[nH]nc(CNc2ccc(Cl)cc2Cl)c2ccccc12 | ? | -1% | 5% | ? | ?
CCOC(=O)Cc1csc(NC(=O)NC2(C(F)(F)F)Oc3cc(Cl)c(Cl)cc3O2)n1 | ? | -13% | -9% | ? | 23µM*
CCNC(=O)C1(C)CCCN(CC(=O)c2ccccc2OC)C1 (configuration not stated) | 2% | . | . | . | -21%
CCCc1nc2sc3ccccc3c(=O)c2c(=O)n1Cc1ccc(OC)cc1 | 21µM* | -1% | 4% | 36% | 13µM*
Cc1ccc(S(=O)(=O)N2[C@H](c3ccccc3)CC(=O)[C@@H]3CN(S(=O)(=O)c4ccccc4C)[C@H](c4ccccc4)C[C@@H]32)cc1 | 5% | . | . | . | 4%
CC(NC(=O)CCSc1nc(-c2ccc3c(c2)OCO3)cc(C(F)(F)F)n1)c1ccccc1 (configuration not stated) | ? | -6% | -1% | -18% | 23µM*
O=C(CCc1ccccc1)Nc1cc2c3c(c1)CC(=O)N3CCC2 | ? | . | 1% | . | -20%
